Data taken from article PMC4336329 (PLoS ONE, 2015).
Out of some 310,000 compounds screened, about 14,000 (4.5%) showed an effect of 50% or more. The effect is printed as a negative number. The sample as a whole holds a higher share of strong results than the screen did.

Target: human ether-à-go-go-related gene (hERG) potassium channel (human, UniProt Q12809)
Assay: primary screen, population patch clamp on CHO cells stably expressing hERG; higher = less effect of the substance
Method: Briefly, Chinese hamster ovary (CHO) cells stably expressing the hERG channel were dislodged from tissue culture flasks and dispensed into PPC plates. […] During the recording, background leak currents were estimated by a 100 ms step to -80 mV from an initial holding potential of -70 mV and subtracted from the subsequent current measurement. The campaign was conducted in two phases using slight differences in recording protocol. In the first phase, the initial voltage pulse used a 100 ms step to -30 mV from a holding potential of -70 mV, a 2 s conditioning step to +25 mV, and a 2 s test step to -30 mV. During the second phase of the screen, the potential during the conditioning step was raised to +45 mV. In both phases of the campaign, a secondary voltage pulse was applied using the same parameters as the second phase initial pulse. The initial and secondary pulses were applied in the absence of compound, and upon application of 1 μM and 10 μM test concentrations. […]
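Further: peak tail current of the secondary pulse compared with the same well before compound.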

human ether-à-go-go-related gene (hERG) potassium channel, sequence (Q12809 whole entry, looked up): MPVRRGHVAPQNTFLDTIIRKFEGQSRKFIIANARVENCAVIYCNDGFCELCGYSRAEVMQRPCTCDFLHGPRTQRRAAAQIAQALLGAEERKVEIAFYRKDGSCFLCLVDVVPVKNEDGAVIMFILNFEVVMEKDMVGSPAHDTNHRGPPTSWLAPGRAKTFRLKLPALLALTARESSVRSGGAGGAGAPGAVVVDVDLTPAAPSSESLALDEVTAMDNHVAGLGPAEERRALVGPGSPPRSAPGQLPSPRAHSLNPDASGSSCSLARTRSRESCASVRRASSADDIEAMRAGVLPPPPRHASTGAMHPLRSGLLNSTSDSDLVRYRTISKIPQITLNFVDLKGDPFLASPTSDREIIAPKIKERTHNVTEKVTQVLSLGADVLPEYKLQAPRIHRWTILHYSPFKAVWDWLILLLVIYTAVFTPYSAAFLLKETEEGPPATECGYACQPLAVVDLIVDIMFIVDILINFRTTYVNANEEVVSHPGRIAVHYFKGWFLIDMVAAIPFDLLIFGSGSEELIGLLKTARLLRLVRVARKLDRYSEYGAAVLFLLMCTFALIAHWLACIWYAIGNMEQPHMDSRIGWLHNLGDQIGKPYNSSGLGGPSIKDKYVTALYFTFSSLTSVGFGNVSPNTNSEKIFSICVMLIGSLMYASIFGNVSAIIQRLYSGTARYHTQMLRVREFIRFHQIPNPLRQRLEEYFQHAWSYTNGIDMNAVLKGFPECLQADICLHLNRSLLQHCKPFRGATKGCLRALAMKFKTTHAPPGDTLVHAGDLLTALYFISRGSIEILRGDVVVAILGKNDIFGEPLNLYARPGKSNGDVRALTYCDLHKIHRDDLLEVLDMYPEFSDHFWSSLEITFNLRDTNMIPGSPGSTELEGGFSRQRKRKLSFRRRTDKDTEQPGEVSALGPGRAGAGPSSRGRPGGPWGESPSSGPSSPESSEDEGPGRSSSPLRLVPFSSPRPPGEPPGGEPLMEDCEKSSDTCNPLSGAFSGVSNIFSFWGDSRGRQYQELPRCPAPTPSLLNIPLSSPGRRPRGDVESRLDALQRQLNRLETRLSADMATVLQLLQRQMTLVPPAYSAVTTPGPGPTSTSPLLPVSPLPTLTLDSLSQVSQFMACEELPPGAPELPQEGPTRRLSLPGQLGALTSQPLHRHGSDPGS

SMILES | hERG current change (%, negative = inhibition) at 10uM [%]
COc1cccc(N2CCN(Cc3nc(N)nc(Nc4ccccc4OC)n3)CC2)c1 | -25.6
CCc1ccc(NC(=O)NCCCN2CCCC2=O)cc1 | 0.255
O=C(CSc1nnnn1C1CCCC1)Nc1cccc(NC(=O)c2ccco2)c1 | -55.9
CCc1cc2c(NCCC(=O)O)ncnc2s1 | 4.76
O=C(/C=C/c1ccccc1)NC1CCS(=O)(=O)C1 (stereo not shown) | 18.1
COc1ccc(C(=O)NCC(C)(C)N2CCOCC2)cc1S(=O)(=O)N1CCCC1 | -8.82
COc1ccc(CCNC(=O)CSCC(=O)Nc2ccccc2)cc1OC | 17.8
Cc1ccccc1NC(=S)NCC(c1cccnc1)N1CCOCC1 (stereo not shown) | -4.07
N#C/C(=C\c1ccc(OC(F)F)cc1)C(=O)N1CCCCC1 | -21.8
CC(=O)Nc1ccc2c(c1)N(S(=O)(=O)c1cccs1)CCC2 | -3.79
CCN(CC)CCn1c(N)c(S(=O)(=O)c2ccccc2)c2nc3ccccc3nc21 | -49.4
COc1cccc(N2CCN(C3C4CC5CC(C4)CC3C5)CC2)c1 (stereo not shown) | 2.54
COc1ccc(CCN(C)CCC(=O)Nc2c(C)cc(C)cc2C)cc1OC | -58.8
O=C(O)CC(CC(=O)Nc1ccc2ccccc2n1)c1ccccc1 (stereo not shown) | 9.58
COCC(C)NC(=O)/C(=C/c1ccccc1)c1ccccc1 (stereo not shown) | -25
CCn1cc(C2C(C(=O)Nc3cc(C)ccn3)=C(C)NC3=C2C(=O)CC(C)(C)C3)c(C)n1 (stereo not shown) | 11.3
CCOC(=O)c1ccc(S(=O)(=O)NC2CCCCCCC2)n1C | -12.4
O=C(NCCCN1CCCC1=O)c1cccc(S(=O)(=O)Nc2ccc(F)cc2)c1 | -24.5
O=C(NCc1ccc2c(c1)OCO2)c1nn(-c2ccccc2)c(=O)c2ccccc12 | -35.1
COc1cc(NC(=O)NNC(=O)c2cc3occc3n2C)cc(OC)c1OC | 26.1
O=C(c1ccc([N+](=O)[O-])cc1)N1CCCC1 | 4.5
Cc1ccc(-c2noc(CN(C(=O)CCCN3C(=O)c4ccccc4C3=O)C(C)C)n2)cc1 | -39.7

SMILES | hERG current change (%, negative = inhibition) at 10uM [%]
C#CCN1C(=O)C(O)(CC(=O)/C=C/C=C/c2ccccc2)c2ccccc21 (stereo not shown) | 21.6
Cc1ccc(C2=NN(CC(=O)NCCC(C)C)C(=O)CC2)cc1 | 4.58
Cc1ccccc1N(C(=O)CNC(=O)c1ccco1)C(C(=O)NC1CCCCC1)c1cccnc1 (stereo not shown) | 14.3
O=C1CN(C(=O)/C=C/c2cccc(Cl)c2)c2ccccc2N1 | -21.4
Cc1ccccc1OS(=O)(=O)c1cn(C)c(=O)n(C)c1=O | 11.4
O=C(NC(=O)c1ccccc1)OCC1CCCN2CCCCC12 (stereo not shown) | -56.7
CCSc1nnc2c(Cl)cc(Cl)cn12 | 5.28
O=c1cc(-c2ccccc2Cl)oc2ccc([N+](=O)[O-])c(O)c12 | 9.93
COc1cc(-c2cc(C(=O)Nc3ccc(S(=O)(=O)Nc4ncccn4)cc3)c3ccccc3n2)cc(OC)c1OC | -7.01
O=C(C1CCCN(S(=O)(=O)c2ccccc2)C1)N1CCCCCC1 (stereo not shown) | -2.74
COc1cccc2cc(C(C)N(CCCN3CCOCC3)C(=O)Nc3ccccc3)oc12 (stereo not shown) | -16.9
O=C(CN1CCC(NC(=O)Nc2ccc(F)cc2)CC1)Nc1ccccc1[N+](=O)[O-] | -51
CCN1CCN(CCCOc2ccc(Cl)cc2Br)CC1.O=C(O)C(=O)O | -69
O=C(CC1C(=O)NCCN1Cc1cccc(F)c1)NC1CCC1 (stereo not shown) | -3.12
CC1CCCC(C)N1CCCNC(=O)Cn1ncc2c3ccccc3n(C)c2c1=O (stereo not shown) | -36.9
COc1ccc(CCC(=O)Nc2nc3ccccc3[nH]2)cc1OC | -55.7
CCc1ccc(NC(=O)CSc2ccc(-c3ccco3)nn2)cc1 | -16.6
CCOC(=O)C1CCCN(S(=O)(=O)c2ccc(C)cc2)C1 (stereo not shown) | -2.86
Cc1ccc(C(C)NC(=O)Cc2cccs2)cc1C (stereo not shown) | -44.2
CCN(CC)S(=O)(=O)c1ccc(N2CCOCC2)c(NC(=O)Cc2cccc3ccccc23)c1 | -1.03
O=C(/C=C/c1ccc(OC(F)F)cc1)Nc1cccc(S(=O)(=O)N2CCOCC2)c1 | 14.2
